Reference: PubChem BioAssay (Tox21)
Inconclusive results are not listed. Activity calls are given as the source filed them. Unless noted, calls follow the shape of the dose curve; as a rule, active = well fitted curve in the direction sought with a large enough effect in the repeat runs; inconclusive = weak or mixed curves; inactive = no such curve, though single readings can be large; an effect the other way counts as inactive or inconclusive.

Legend:
[1] = target: Aryl hydrocarbon receptor (Homo sapiens) (UniProt P35869); assay: qHTS assay to identify small molecule that activate the aryl hydrocarbon receptor (AhR) signaling pathway (AID 743085);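 also: HG2L7.5c1 human HepG2 liver cells with stably integrated DRE-driven firefly reporter; series mostly up to about 70 µM; nearly all actives have a fitted effect of over 15% in size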
Sequence of Aryl hydrocarbon receptor (Homo sapiens) (P35869 whole entry, looked up): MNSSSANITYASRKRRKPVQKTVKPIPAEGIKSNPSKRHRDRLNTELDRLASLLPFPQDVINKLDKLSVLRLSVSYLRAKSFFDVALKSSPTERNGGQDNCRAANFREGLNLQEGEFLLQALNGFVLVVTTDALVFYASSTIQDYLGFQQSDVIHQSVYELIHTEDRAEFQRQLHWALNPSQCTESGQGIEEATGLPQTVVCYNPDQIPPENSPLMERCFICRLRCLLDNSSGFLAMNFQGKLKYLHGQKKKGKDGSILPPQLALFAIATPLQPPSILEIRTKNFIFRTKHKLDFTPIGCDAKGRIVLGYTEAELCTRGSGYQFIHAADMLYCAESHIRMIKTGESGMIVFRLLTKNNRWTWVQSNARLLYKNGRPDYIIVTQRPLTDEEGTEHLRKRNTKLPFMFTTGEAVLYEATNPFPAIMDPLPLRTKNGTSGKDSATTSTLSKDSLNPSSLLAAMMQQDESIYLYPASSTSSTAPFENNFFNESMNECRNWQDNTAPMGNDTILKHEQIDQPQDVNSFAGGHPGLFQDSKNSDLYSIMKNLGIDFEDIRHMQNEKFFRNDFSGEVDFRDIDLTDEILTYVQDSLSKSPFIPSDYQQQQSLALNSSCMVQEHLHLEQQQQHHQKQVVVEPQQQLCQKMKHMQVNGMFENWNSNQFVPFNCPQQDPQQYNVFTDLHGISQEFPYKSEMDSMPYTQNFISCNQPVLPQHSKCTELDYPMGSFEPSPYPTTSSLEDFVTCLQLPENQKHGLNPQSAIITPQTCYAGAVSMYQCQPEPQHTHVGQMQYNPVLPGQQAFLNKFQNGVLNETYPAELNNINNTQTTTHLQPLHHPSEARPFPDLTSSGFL
Outline: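 Reporter assay in engineered HepG2 line HG2L7.5c1, whose plasmid carries twenty dioxin responsive elements upstream of firefly luciferase. Treatment lasted 24 h at 37C; ONE-Glo luminescence gauged induction.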

[2] = qHTS assay to identify small molecule that activate the aryl hydrocarbon receptor (AhR) signaling pathway - cell viability counter screen (AID 743086);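 also: HepG2 liver cells carrying the AhR DRE luciferase reporter; series mostly up to about 70 µM; nearly all actives have a fitted effect of over 45% in size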
Outline: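 HepG2-AhR-luc (HG2L7.5c1) cells, 4000/well, were preincubated 5 h at 37C, exposed to compound in qHTS format for 24 hr at 37C, then given CellTiter-Fluor for 30 min; viability was read as fluorescence in the reporter wells.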

[3] = target: Peroxisome proliferator-activated receptor gamma (Homo sapiens) (UniProt P37231); assay: qHTS assay to identify small molecule agonists of the peroxisome proliferator-activated receptor gamma (PPARg) signaling pathway (AID 743094; active = well fitted activation curve with a large enough effect in the signal ratio in the repeat runs, not every such curve was filed as active; the % refers to the signal ratio)
Sequence of Peroxisome proliferator-activated receptor gamma (Homo sapiens) (P37231 whole entry, looked up): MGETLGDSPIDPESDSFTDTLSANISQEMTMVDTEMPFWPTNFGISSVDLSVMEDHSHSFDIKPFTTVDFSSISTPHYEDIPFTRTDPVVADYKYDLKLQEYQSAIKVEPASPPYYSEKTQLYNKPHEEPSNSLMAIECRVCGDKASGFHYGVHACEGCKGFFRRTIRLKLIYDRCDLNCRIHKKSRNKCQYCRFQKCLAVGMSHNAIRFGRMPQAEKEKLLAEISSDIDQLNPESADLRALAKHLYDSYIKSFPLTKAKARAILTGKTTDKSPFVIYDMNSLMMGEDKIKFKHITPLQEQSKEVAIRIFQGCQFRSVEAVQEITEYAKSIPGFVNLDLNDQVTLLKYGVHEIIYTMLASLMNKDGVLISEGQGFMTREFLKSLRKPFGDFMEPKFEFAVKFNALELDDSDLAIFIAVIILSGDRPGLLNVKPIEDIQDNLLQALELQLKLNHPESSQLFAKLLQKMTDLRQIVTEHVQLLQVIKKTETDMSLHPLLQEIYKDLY
Outline: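 Following 5 h plating at 37C, PPARg-bla HEK293H cells receive compound or DMSO for 17 h; fluorescence intensity is recorded after LiveBLAzer B/G loading for 1 h at room temperature.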

[4] = qHTS assay to identify small molecule antagonists of the peroxisome proliferator-activated receptor gamma (PPARg) signaling pathway - cell viability counter screen (AID 743194); also: nearly all actives have a fitted effect of over 55% in size
Outline: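 PPARg-UAS-bla HEK293H cells were plated, rested 5 h at 37 C, then treated with compounds plus rosiglitazone (50 nM final) for 17 h at 37 C; viability was then read by CellTiter-Glo luminescence after 30 min at room temperature.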

[5] = qHTS assay for small molecule agonists of the antioxidant response element (ARE) signaling pathway - cell viability counter screen (AID 743203; calls by dose curve; also: nearly all actives have a fitted effect of over 55% in size)
Outline: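 Compounds in DMSO were pinned onto ARE-bla HepG2 cells plated 5 hrs earlier at 2,000 cells/well. Sixteen hours later at 37C/5% CO2, CellTiter-Glo was added and luminescence measured after 30 min at room temperature.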

[6] = qHTS assay for small molecule activators of the heat shock response signaling pathway - cell viability counter screen (AID 743209); also: nearly all actives have a fitted effect of over 50% in size
Outline: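 Counter screen for cytotoxicity in HeLa HSE-bla reporter cells. Treatment was 5 h at 37 C; viability was detected by luminescent ATP assay (CellTiter-Glo) in the same wells as the beta-lactamase read.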

[7] = qHTS assay for small molecule activators of the heat shock response signaling pathway (AID 743210; active = well fitted activation curve with a large enough effect in the signal ratio in the repeat runs, with a control signal flat, not every such curve was filed as active; the % refers to the signal ratio;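 also: HeLa cells with beta-lactamase reporter driven by heat shock elements; series mostly up to about 63 µM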)
Outline: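 Reporter gene assay: HeLa cells stably bearing an HSE-bla construct, compound treatment 5 h at 37 C, LiveBLAzer substrate 2.5 h at RT, fluorescence intensity.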

[8] = qHTS assay to identify small molecule agonists of the peroxisome proliferator-activated receptor delta (PPARd) signaling pathway - cell viability counter screen (AID 743211); also: nearly all actives have a fitted effect of over 55% in size
Outline: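 Multiplexed format: after the 2 h room-temperature LiveBLAzer B/G FRET step, CellTiter-Glo was added to the same wells. Luminescence after 30 min gave cell viability; compound exposure was 17 h at 37C.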

[9] = target: Peroxisome proliferator-activated receptor delta (Homo sapiens) (UniProt Q03181); assay: qHTS assay to identify small molecule agonists of the peroxisome proliferator-activated receptor delta (PPARd) signaling pathway (AID 743212; calls by dose curve)
Sequence of Peroxisome proliferator-activated receptor delta (Homo sapiens) (Q03181 whole entry, looked up): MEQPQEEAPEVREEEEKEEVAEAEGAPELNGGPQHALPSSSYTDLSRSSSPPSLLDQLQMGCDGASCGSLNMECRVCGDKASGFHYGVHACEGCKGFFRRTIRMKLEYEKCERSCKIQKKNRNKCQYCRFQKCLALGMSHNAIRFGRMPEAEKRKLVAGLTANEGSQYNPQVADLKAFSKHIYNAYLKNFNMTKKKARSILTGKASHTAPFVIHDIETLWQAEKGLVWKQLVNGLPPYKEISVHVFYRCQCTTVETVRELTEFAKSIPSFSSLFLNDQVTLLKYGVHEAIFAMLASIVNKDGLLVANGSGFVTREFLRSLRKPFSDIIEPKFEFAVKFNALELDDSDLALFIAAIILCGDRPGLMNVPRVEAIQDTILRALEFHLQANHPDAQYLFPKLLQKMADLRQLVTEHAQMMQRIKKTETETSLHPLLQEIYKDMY
Outline: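 A PPARd-bla HEK293H line with beta-lactamase under an Upstream Activator Sequence is treated with compounds at 37 C. Substrate loading for 2 h at room temperature precedes the fluorescence measurement.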

[10] = qHTS assay to identify small molecule antagonists of the peroxisome proliferator-activated receptor delta (PPARd) signaling pathway - cell viability counter screen (AID 743213); also: nearly all actives have a fitted effect of over 50% in size
Outline: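 HEK293H cells with the PPARd UAS-bla reporter, co-treated 17 h at 37 C with compounds and L165041 (300 nM final), were lysed with CellTiter-Glo. Luminescence indicated viable cell content.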

[11] = target: Peroxisome proliferator-activated receptor delta (Homo sapiens) (UniProt Q03181); assay: qHTS assay to identify small molecule antagonists of the peroxisome proliferator-activated receptor delta (PPARd) signaling pathway (AID 743215; active = well fitted inhibition curve with a large enough effect in the signal ratio in the repeat runs, not every such curve was filed as active; the % refers to the signal ratio;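 also: cells stimulated with agonist L165041 at 300 nM final during compound exposure; series mostly up to about 62 µM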)
Outline: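 With L165041 present at 300 nM final, compounds were incubated 17 h at 37 C on PPARd UAS-bla HEK293H cells. A FRET-based beta-lactamase substrate was then applied for 2 h at room temperature and fluorescence intensity recorded.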

[12] = qHTS assay to identify small molecule agonists of the farnesoid-X-receptor (FXR) signaling pathway - cell viability counter screen (AID 743218); also: nearly all actives have a fitted effect of over 45% in size
Outline: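 After 16 h at 37 C with test compounds, FXR-bla HEK 293T cells were given LiveBLAzer B/G substrate for 2 h at RT and then CellTiter-Glo; luminescence was taken after 30 min.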

[13] = qHTS assay to identify small molecule antagonists of the farnesoid-X-receptor (FXR) signaling pathway - cell viability counter screen (AID 743221; active = well fitted cell-killing curve with a large enough effect in the repeat runs, not every such curve was filed as active; also: nearly all actives have a fitted effect of over 50% in size)
Outline: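 CellTiter-Glo, 30 min RT, luminescence; same wells as the LiveBLAzer FRET read. Cells: FXR-UAS-bla HEK 293T. Treatment: compound with chenodeoxycholic acid 50 uM final, 16 h at 37 C.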

[14] = target: Vitamin D3 receptor (Homo sapiens) (UniProt P11473); assay: qHTS assay to identify small molecule agonists of the vitamin D receptor (VDR) signaling pathway (AID 743222; calls by dose curve)
Sequence of Vitamin D3 receptor (Homo sapiens) (P11473 whole entry, looked up): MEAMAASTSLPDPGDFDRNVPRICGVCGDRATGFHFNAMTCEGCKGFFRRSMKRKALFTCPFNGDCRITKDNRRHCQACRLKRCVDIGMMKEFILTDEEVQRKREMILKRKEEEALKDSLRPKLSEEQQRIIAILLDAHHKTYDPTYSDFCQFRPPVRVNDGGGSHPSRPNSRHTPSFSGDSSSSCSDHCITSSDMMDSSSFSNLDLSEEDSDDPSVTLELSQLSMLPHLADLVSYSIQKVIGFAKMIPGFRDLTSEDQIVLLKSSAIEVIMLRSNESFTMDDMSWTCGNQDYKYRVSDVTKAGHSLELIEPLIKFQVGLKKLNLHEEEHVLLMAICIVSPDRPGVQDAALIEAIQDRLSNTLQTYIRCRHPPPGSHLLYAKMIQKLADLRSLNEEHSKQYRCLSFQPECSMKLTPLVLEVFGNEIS
Outline: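 VDR-bla cells were seeded, left 4 h, treated with compounds in DMSO for 16 h, incubated 2 h at RT with B/G FRET substrate, and read for fluorescence.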

[15] = target: Vitamin D3 receptor (Homo sapiens) (UniProt P11473); assay: qHTS assay to identify small molecule antagonists of the vitamin D receptor (VDR) signaling pathway (AID 743223; active = well fitted inhibition curve with a large enough effect in the signal ratio in the repeat runs, not every such curve was filed as active; the % refers to the signal ratio)
Outline: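 After VDR-bla cells are plated and left 4 h at 37C, DMSO-dissolved compounds and 3 nM (final) calcitriol agonist are added. Incubation continues 16 h at 37C; FRET beta-lactamase substrate then develops 2 h at room temperature.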

[16] = qHTS assay to identify aromatase inhibitors - cell viability counter screen (AID 743084);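 also: cells stimulated with testosterone during compound exposure; nearly all actives have a fitted effect of over 55% in size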
[17] = qHTS assay for small molecule agonists of the antioxidant response element (ARE) signaling pathway (AID 743202; active = well fitted activation curve with a large enough effect in the signal ratio in the repeat runs, not every such curve was filed as active; the % refers to the signal ratio)
Outline: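 Compounds delivered in DMSO to ARE-bla HepG2 cells (2,000 cells/well, pre-incubated 5 h) and left 16 h at 37 C. LiveBLAzer B/G FRET substrate then added for 2 h at RT before fluorescence reading.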

[18] = target: Peroxisome proliferator-activated receptor gamma (Homo sapiens) (UniProt P37231); assay: qHTS assay to identify small molecule antagonists of the peroxisome proliferator-activated receptor gamma (PPARg) signaling pathway (AID 743191; calls by dose curve; also: series mostly up to about 63 µM; nearly all actives have a fitted effect of over 30% in size)
Outline: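 GeneBLAzer PPARg UAS-bla HEK293H cells carrying a UAS-driven beta-lactamase reporter were plated at 3000 cells/well, preincubated 5 h at 37C, then given compound for 17 h at 37C; LiveBLAzer B/G FRET substrate was read after 1 h at room temperature.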

[19] = target: Bile acid receptor (Homo sapiens) (UniProt Q96RI1); assay: qHTS assay to identify small molecule antagonists of the farnesoid-X-receptor (FXR) signaling pathway (AID 743217; active = well fitted inhibition curve with a large enough effect in the signal ratio in the repeat runs, not every such curve was filed as active; the % refers to the signal ratio)
Sequence of Bile acid receptor (Homo sapiens) (Q96RI1 whole entry, looked up): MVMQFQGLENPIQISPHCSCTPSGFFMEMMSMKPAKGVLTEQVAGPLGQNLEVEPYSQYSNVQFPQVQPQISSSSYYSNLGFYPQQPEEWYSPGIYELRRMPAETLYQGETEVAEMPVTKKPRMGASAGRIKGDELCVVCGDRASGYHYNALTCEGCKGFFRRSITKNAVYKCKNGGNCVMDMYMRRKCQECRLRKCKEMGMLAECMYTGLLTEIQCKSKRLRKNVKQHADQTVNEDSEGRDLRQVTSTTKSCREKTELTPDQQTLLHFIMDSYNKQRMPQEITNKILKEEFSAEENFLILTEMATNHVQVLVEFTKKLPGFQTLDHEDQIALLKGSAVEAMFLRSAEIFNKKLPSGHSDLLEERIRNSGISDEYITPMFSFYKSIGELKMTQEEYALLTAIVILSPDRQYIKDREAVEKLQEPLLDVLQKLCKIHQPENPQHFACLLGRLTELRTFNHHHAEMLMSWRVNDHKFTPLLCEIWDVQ
Outline: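 In this cell-based antagonist screen, inhibition of CDCA-driven (50 uM final) UAS-beta-lactamase expression in HEK 293T cells was measured by FRET fluorescence following 16 h compound exposure at 37 °C.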

Measured: Potency

CCCCCCCCS(=O)(=O)Cl
inactive: [1] | [2] | [3] | [4] | [5] | [6] | [7] | [8] | [9] | [10] | [11] | [12] | [13] | [14] | [15]

Cc1cnc(NS(=O)(=O)c2ccc(N)cc2)nc1
inactive: [4] | [5] | [6] | [7] | [10] | [12] | [13] | [14] | [15]

NCCc1cnc[nH]1
inactive: [16] | [2] | [4] | [17] | [5] | [7] | [8] | [10] | [12] | [13]

CCOC(=O)CC(C)=O
inactive: [2] | [4] | [17] | [5] | [7] | [10] | [12] | [13] | [14]

CC(C)NCCCC1(C(N)=O)c2ccccc2-c2ccccc21
inactive: [18] | [4] | [17] | [5] | [6] | [7] | [9] | [12] | [13] | [14] | [15]

CN1N=C(C(N)=O)CCC1=O
inactive: [4] | [17] | [5] | [6] | [7] | [9] | [10] | [12] | [13] | [14]

Cc1nc2c([nH]1)c(=O)n(C)c(=O)n2Cc1ccco1
inactive: [16] | [2] | [4] | [17] | [5] | [6] | [7] | [8] | [10] | [19] | [13] | [14] | [15]

C=CCS(=O)(=O)O
inactive: [16] | [2] | [3] | [4] | [5] | [6] | [7] | [8] | [10] | [19] | [12] | [13]

COC(=O)CCSCCC(=O)OC
inactive: [2] | [4] | [17] | [5] | [6] | [7] | [8] | [9] | [11] | [19] | [13]

CC(C)=CCCC(C)CC(=O)O (stereo not drawn)
inactive: [1] | [2] | [3] | [4] | [5] | [7] | [9] | [10] | [11] | [12] | [13] | [14] | [15]
